Measurements taken from PubChem BioAssay (NCI).
The panel holds about 83,000 compounds, 20% with a hit somewhere; the sample as a whole holds those more often.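 The test compound was applied at a single concentration to cells in 96-well plates for 48 hours, and percent growth was recorded.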 The source made the active and inactive calls. How the source made its calls: active means growth percent below 10; inactive means the rest.

What follows are compounds tested on ACHN renal (assay: NCI-60 one-dose screen, 48 h (100 = growth as untreated, 0 = no growth, -100 = all killed)). Settings: 10 µM unless noted.

Compound	growth
CC(=O)OC[C@]12CCC(C)(C)C[C@H]1[C@@]1(O)[C@H](O)C[C@@H]3[C@@]4(C)CCCNC(C)(C)[C@@H]4CC[C@@]3(C)[C@]1(C)CC2	109% (inactive)
COC(C(=O)[C@@H](O)[C@@H](C)O)[C@@H]1Cc2cc3cc(O[C@H]4C[C@@H](O[C@H]5C[C@@H](O)[C@H](O)C(C)O5)[C@H](O)C(C)O4)cc(O)c3c(O)c2C(=O)[C@H]1O[C@H]1C[C@@H](O[C@H]2C[C@@H](O[C@H]3C[C@@H](OC)[C@H](O)C(C)O3)[C@@H](O)C(C)O2)[C@H](O)C(C)O1 (some centres undefined)	53.6% (inactive)
O=C1CNC(c2ccccc2)C(c2ccccc2)N1 (centres undefined)	98.5% (inactive)
CCc1n(Cc2ccc3ccccc3c2)cc[n+]1Cc1ccc2ccccc2c1	72.3% (inactive)
O=C(/C=C/c1ccc(Cl)cc1)c1cccc(Nc2nc(Nc3ccccc3)nc(Nc3ccccc3)n2)c1	92.9% (inactive)
C=C1C(=O)O[C@H]2[C@H]1CC/C(COC(=O)NCc1cc[nH]c1)=C\CC[C@@]1(C)O[C@@H]21	45.3% (inactive)
CN1CCN(C(=O)c2ccc(NC(=O)Nc3ccc(-c4nc(N5CCOCC5)c5cccn5n4)cc3)cc2)CC1	-6.03% (active)
O=C1c2cccnc2C(=O)c2c1c(C(=O)NCCn1ccnc1)c1ccccn21	31.5% (inactive)
Cc1nn(-c2ccccc2)c(Oc2ccccn2)c1-c1nc2ccccc2s1	98.3% (inactive)
CCN(CC)c1nc(SCc2ccccc2Cl)ncc1C	108% (inactive)
COc1cc(-c2nc3cc(Cl)c(Cl)cc3[nH]2)ccc1OCC(=O)N=Nc1c(O)[nH]c2ccc([N+](=O)[O-])cc12	104% (inactive)
Brc1c2c(c(Br)c3ccccc13)CCCC2	104% (inactive)
CC1(C)CC2=C3C=C[C@@H]4[C@@]5(C)CCC(=O)C(C)(C)[C@@H]5CC[C@@]4(C)[C@]3(C)CC[C@@]2(C(=O)O)CC1=O	40.8% (inactive)
O=S(=O)(NCCNc1nccc(-c2c(-c3cccc(F)c3)nc3occn23)n1)c1ccc(Br)cc1	62% (inactive)
COc1ccc(-c2cc(-c3ccc(Cl)cc3)c(C#N)c(=O)n2CCCCC(=O)Nc2ccccc2N)cc1	51.6% (inactive)
COc1ccc2c3c([nH]c2c1)C(=O)c1nc(C)ccc1C3=O	35% (inactive)
Cc1c(-n2nnc(-c3nc4ccccc4s3)c2N)c(=O)n(-c2ccccc2)n1C	100% (inactive)

Compound	growth
COc1ccc(/C=C2\COc3ccc(O)c(O)c3C2=O)cc1	-42% (active)
O=C1c2cccnc2C(=O)c2c1c(C(=O)NCCCN1CCCCC1)c1ccccn21	-45.2% (active)
Cc1ccc(CNc2ccc(Cl)cc2NCc2ccc(C)c(O)c2)cc1O	0.115% (active)
Cc1ccc(Sc2nnc(/N=C3\C(=O)Nc4ccccc43)s2)cc1	96.6% (inactive)
O=C(Cn1cc(CN2CCCCCC2)nn1)Nc1ccc2c(ccn2Cc2ccccc2)c1	107% (inactive)
Cc1noc(C)c1C(=O)OCc1coc2ccccc2c1=O	78.3% (inactive)
S=C1CCSC(=S)N1CCCN1C(=S)CCSC1=S	44.4% (inactive)
Oc1ccc(CCn2c(O)c(/C=C3\CN=c4ccccc4=N3)sc2=S)cc1	54.3% (inactive)
COc1ccc(-c2nnc3n(C)c(=O)c4ccccc4n23)cc1N	50.8% (inactive)
Cn1cccc1C(=O)C1C(c2cccc([N+](=O)[O-])c2)C2C3CCCCC3CN2C12C(=O)Nc1ccc(Cl)cc12 (centres undefined)	59.9% (inactive)
CCOC(=O)C#Cc1c(C(=O)OCC)nnn1[C@@H]1O[C@H](CO)[C@H]2OC3(CCCCC3)O[C@H]21	-53% (active)
O=[N+]([O-])c1ccc(N/N=C(/C(=N/Nc2ccc([N+](=O)[O-])cc2)c2ccccc2)c2ccccc2)cc1	-1.56% (active)
N#Cc1c(-c2ccccc2)cc(-c2ccccc2)n(CCCCCC(=O)Nc2ccccc2N)c1=O	73.7% (inactive)
CC1(c2ccccc2O)NN=C(/N=C/c2cccc([N+](=O)[O-])c2)N1C(Cc1c[nH]c2ccccc12)C(=O)O (centres undefined)	91.1% (inactive)
O=C(OCc1ccc2c(Cl)cc(Cl)c(O)c2n1)n1cncn1	25.3% (inactive)
Clc1ccc(CNc2c3ccccc3nc3ccccc23)cc1	22.8% (inactive)
CCSc1nc(NC)c2cc(-c3ccc(C(F)(F)F)cc3)ccc2n1	97.6% (inactive)
